Assay outcomes from PubChem BioAssay.
DRD3 antagonist: qHTS of D3 Dopamine Receptor Antagonist: qHTS | D(3) dopamine receptor (Homo sapiens), P35462 | D3R cells, DiscoveRx beta-arrestin luminescence, antagonist mode; hits give low values | max response, negative = inhibition, % | 360,000 tested, 2.5% active; in the data active = max response below about -50%; inconclusive = no clear call, values can overlap the other calls; also: % is scaled to controls: 0 for no effect and ±100 for the full control effect
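Cells expressing the human receptor were seeded at 1500 cells/well, incubated overnight at 37 degrees C in 5% CO2, then exposed to library compounds with dopamine controls for 90 minutes at 37 degrees C before luminescent detection.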
PI4K2A block: qHTS for small molecular inhibitors of PI4K2A. Phosphatidylinositol 4-kinase type 2-alpha (Homo sapiens), Q9BTU6. purified PI4K2A, ADP-Glo luminescence, 1 h; hits give low values. activity change, negative = inhibition, % at 76.9 µM. 420,000 tested, 0.13% active; in the data active = activity change below about -50%; inconclusive = mostly about -30% to -49%;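 also: -100% = wells without enzyme as full effect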
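PI4K2A activity was measured by ADP-Glo luminescence: enzyme (4 ug/mL stock) and phosphatidylinositol (1.2 mM stock) in Tris pH 7.5/MgCl2/EGTA/Triton X-100 buffer were reacted with ATP (300 microM stock) for one hour at ambient temperature.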
LDHA inh: qHTS assay for inhibitors of human lactate dehydrogenase | purified LDHA, NADH/diaphorase-resazurin fluorescence; hits give low values | activity change, % (values are at about 110 or 230 µM) | 480,000 tested, 0.15% active; in the data active = activity change below about -30%; inconclusive = mostly about -25% to -30%;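 also: plate controls were DMSO wells for no effect and wells without enzyme for full effect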
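Resorufin fluorescence (ex540/em590), read at 0 and 20 min after diaphorase/resazurin addition, reports the NADH left after a 5 min room-temperature reaction of 2 nM human LDH5 with 0.06 mM NADH and 0.2 mM pyruvate.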
RGS4 inh: Inhibitors of Regulator of G Protein Signaling (RGS) 4: qHTS; Potency, µM (doses to about 114 µM), for the others: top-dose activity change, negative = inhibition, actives largely listed as inhibitors; 390,000 tested, 0.039% active; Transcreener GDP fluorescence polarization, RGS4-accelerated GTP hydrolysis; Regulator of G-protein signaling 4 (Homo sapiens), P49798; active = well fitted inhibition curve with a large enough effect; inconclusive = small, poorly fitted or top-dose-only effect; inactive = no such curve, though single readings can be large or run the other way; also: potency is read from the fitted curve at half-maximal effect; % is scaled to controls: 0 for no effect and ±100 for the full control effect; nearly all actives have a fitted effect of over 75% in size
Target sequence (P49798 whole entry, looked up): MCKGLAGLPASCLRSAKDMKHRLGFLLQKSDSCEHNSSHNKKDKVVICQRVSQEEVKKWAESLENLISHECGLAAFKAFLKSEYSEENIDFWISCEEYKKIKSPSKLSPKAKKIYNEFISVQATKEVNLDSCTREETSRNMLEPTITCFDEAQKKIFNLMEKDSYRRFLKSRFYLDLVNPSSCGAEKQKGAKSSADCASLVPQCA
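MLSMR compounds (23 nl, pin-transferred) preincubated 10 min at room temperature with a 500nM (2x) first reagent, then RGS4 at 900nM (2x) plus Transcreener GDP mix added; fluorescence polarization (620/688 nm) read before and after 90 min at 30 °C.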
pAkt inh: HTS Assay for Inhibitors of Akt Phophorylation: Primary Screen; Neuro2A IGF-stimulated pAkt S473 HTRF, 20 min; hits give low values; activity change, % for hits at 50 µM; 360,000 tested, 0.32% active; AID 651550, 2012; in the data active = activity change below about -80%; inconclusive = mostly about -51% to -80%; also: % is scaled to controls: 0 for no effect and ±100 for the full control effect
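Neuro2A cells (4,500/well, DMEM with 0.5% FBS) were treated with compound at a single 50 µM final concentration, stimulated with 6 nM IGF for 20 min at 37 °C, and lysed. Phospho-Akt Ser473 was read by HTRF as 665/615 ratio ×10^4.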
DRD3 agonist: qHTS of D3 Dopamine Receptor Agonist: qHTS; D(3) dopamine receptor (Homo sapiens), P35462; D3R DiscoveRx beta-arrestin cells, luminescence, 90 min; max activation, %; 410,000 tested, 0.58% active; in the data active = max activation above about 30%; also: 0% is about no effect
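Agonist-mode cell screen: cells plated at 1500/well and incubated overnight at 37 °C, then exposed to library compounds for 90 min at 37 °C. Detection reagent was added for 30–60 min at room temperature, and luminescence was read.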
* marks the source's active call; other numbers are inactive results; i = inactive; ? = inconclusive; · = no result shown; ! = not confirmed by another sample; [ ] = remark or other dose. A selection: hits, their analogues and other compounds. The true share with any hit is near 2.8%.

SMILES | DRD3 antagonist | PI4K2A block | LDHA inh | RGS4 inh | pAkt inh | DRD3 agonist
COc1ccccc1CN1CCCC(C(=O)c2ccccc2SC)C1 (centres undefined) | ? | -3 | -6 | -15% | i | -7
O=C(NC[P+](=O)O)OCc1ccccc1 | 10 | 6 | -1 | -18% | i | 5
c1ccc(CCNC2CC2)cc1 | · | · | 3 | · | · | ·
COC(=O)C1=C(C(=O)OC)SC2(S1)C(C(=O)OC)=C(C(=O)OC)Sc1c2ssc1=O | -96* | -23 | 28 | -152% | i | -10
CC(=O)O[C@@]12CO[C@@H]1C[C@H](O)[C@@]1(C)C(=O)[C@H](O)C3=C(C)[C@@H](OC(=O)[C@H](O)[C@@H](NC(=O)c4ccccc4)c4ccccc4)C[C@@](O)([C@@H](OC(=O)c4ccccc4)C12)C3(C)C (some centres undefined) | 11 | 2 | -3 | -3% | i | 2
CCOC(=O)c1c(C)n(C2CCCC2)c2ccc(O)cc12 | · | · | -5 | · | · | ·
CCOc1ccccc1NC(=O)N(Cc1ccc2c(c1)OCO2)C1CCN(Cc2ccccc2)CC1 | · | · | 1 | · | · | ·
CN1C2CCC1CC(OC(=O)c1cc(Cl)cc(Cl)c1)C2 (centres undefined) | -8 | -4 | -4 | 30µM*! | i | -11
O=C1C(c2ccccc2)=C(N2CC2)c2ccccc21 | -24 | 3 | -8 | -32% | i | -26
Cc1[nH]c2ccccc2c1C(=O)CN1CC=C(c2ccccc2)CC1 | ? | 0 | -5 | 30% | i | 1
Oc1cc2c(cc1CN1CCN(c3ccccc3F)CC1)OCO2 | -96* | -2 | 28 | -3% | i | -22
CN1C(=O)/C(=C/c2ccc(N3CCCCCC3)o2)C(=O)NC1=S | -56* | -8 | -3 | ? | i | 2
C[N+]1(C)C2CC[C@H]1CC(OC(=O)C(CO)c1ccccc1)C2 (some centres undefined) | -67* | -6 | -2 | -3% | i | -6
COc1ccccc1N1CCN(Cc2cccc(Br)c2)CC1 | -100* | 0 | -8 | -9% | i | -21
COc1ccc(F)cc1C(=O)C1CCCN(Cc2ccc(O)cc2)C1 (centres undefined) | -65* | 0 | -9 | -6% | i | -15
CCN1CCN(Cc2cc(Br)ccc2O)CC1 | -73* | -3 | -5 | -10% | i | -5
COC(=O)C1=C(c2c(C)noc2C)C[C@@H]2CC[C@H]1N2C(=O)NCCO | 1 | -53* | -4 | 5% | i | 12
CC(C)C[C@H]1C(=O)N2CCC[C@H]2[C@]2(O)O[C@](NC(=O)[C@@H]3C=C4c5cccc6[nH]c(Br)c(c56)C[C@H]4N(C)C3)(C(C)C)C(=O)N12 | · | 0 | · | ? | · | 39*
CCN1CC=C(c2c[nH]c3ccccc23)CC1 | -71* | 5 | -5 | -8% | i | -13
O=C(O)CSC(c1ccccc1)c1ccc(Cl)cc1 (centres undefined) | · | · | 1 | · | · | ·
CN1C(=O)NC(=O)C2(Cc3c(ccc4ccccc34)N(C)C2)C1=O (centres undefined) | · | · | 45 | · | · | ·
NCCCc1c[nH]c2ccccc12 | · | · | 4 | · | · | ·
CN(C)c1cccc(CN2CCN(c3ccccc3)CC2)c1 | -85* | 0 | 1 | · | i | -12
N#CC(C#N)=NNc1ccc(S(N)(=O)=O)cc1 | -12 | -17 | -45* | 0%[11.4 µM] | i | -5
